About 83,000 compounds went through this panel and 20% of them were active in at least one assay; those are over-represented in the sample as a whole.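 In brief: 96-well plates, 48 h treatment, single concentration, percent growth endpoint.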 The source made the active and inactive calls. The calls were made as follows: active = growth percent below 10; inactive = the rest.
Assays:
Assay in all cases: NCI-60 one-dose screen, 48 h (100 = growth as untreated, 0 = no growth, -100 = all killed)
Settings in all cases: 10 µM
NCI-H23 lung = test system: NCI-H23 lung
NCI-H226 lung = test system: NCI-H226 lung
NCI-H322M lung = test system: NCI-H322M lung
HOP-62 NSCLC = test system: HOP-62 NSCLC
NCI-H460 lung = test system: NCI-H460 lung
NCI-H522 lung = test system: NCI-H522 lung
A549/ATCC NSCLC = test system: A549/ATCC NSCLC
786-0 renal = test system: 786-0 renal
COLO 205 colon = test system: COLO 205 colon
DU-145 prostate = test system: DU-145 prostate

Measured: growth

COC(=O)c1ccc(=O)oc1
inactive: NCI-H23 lung 93% | NCI-H226 lung 101% | NCI-H322M lung 106% | HOP-62 NSCLC 96.1% | NCI-H460 lung 110% | NCI-H522 lung 99.9% | A549/ATCC NSCLC 101% | 786-0 renal 99.4% | COLO 205 colon 119% | DU-145 prostate 114%

CCN(CCCCCCN1CC(=O)N(CCCCCCN(CC)Cc2ccccc2OC)CC1=O)Cc1ccccc1OC
inactive: NCI-H23 lung 60.4% | NCI-H226 lung 107% | NCI-H322M lung 96.5% | HOP-62 NSCLC 79.7% | NCI-H460 lung 75.1% | NCI-H522 lung 76% | A549/ATCC NSCLC 85.8% | 786-0 renal 74.2% | COLO 205 colon 54.6% | DU-145 prostate 76.7%

COc1cc(C(=C2O[C@@H]([C@H]3COC(C)(C)O3)[C@H]3OC(C)(C)O[C@@H]23)c2cc(OC)c(OC)c(OC)c2)cc(OC)c1OC
inactive: NCI-H23 lung 95.2% | NCI-H226 lung 94.4% | NCI-H322M lung 103% | HOP-62 NSCLC 104% | NCI-H460 lung 111% | NCI-H522 lung 106% | A549/ATCC NSCLC 106% | 786-0 renal 97.2% | COLO 205 colon 117% | DU-145 prostate 112%

COc1ccc2c(c1)[n+]([O-])c(C#N)c(NC(=O)c1ccco1)[n+]2[O-]
inactive: NCI-H23 lung 99.9% | NCI-H226 lung 97.7% | NCI-H322M lung 95.2% | HOP-62 NSCLC 93.7% | NCI-H460 lung 107% | NCI-H522 lung 98.1% | A549/ATCC NSCLC 111% | 786-0 renal 105% | COLO 205 colon 96.2%

Cc1ccc(Nc2nnc(-c3cc(-c4ccncc4)n(-c4ccccc4)n3)s2)cc1
inactive: NCI-H23 lung 90.5% | NCI-H226 lung 86.2% | NCI-H322M lung 98.7% | HOP-62 NSCLC 114% | NCI-H460 lung 56.8% | NCI-H522 lung 84.5% | A549/ATCC NSCLC 60.5% | 786-0 renal 41.9% | COLO 205 colon 73.8% | DU-145 prostate 107%

CSc1nn(-c2ccccc2)c2ncnc(Oc3ccc(C)cc3)c12
inactive: NCI-H23 lung 91.8% | NCI-H226 lung 81.4% | NCI-H322M lung 82% | HOP-62 NSCLC 67.5% | NCI-H460 lung 91% | NCI-H522 lung 75.5% | A549/ATCC NSCLC 80% | 786-0 renal 65.4% | COLO 205 colon 113% | DU-145 prostate 105%

CC[C@H]1CCC/C=C/[C@@H]2C[C@H](O)C[C@H]2[C@H](O)/C=C/C(=O)O1
active: NCI-H23 lung -12.8% | NCI-H226 lung -1.27% | NCI-H322M lung -2.58% | NCI-H460 lung 6.08% | NCI-H522 lung -56.8% | A549/ATCC NSCLC 5.74% | 786-0 renal -49% | COLO 205 colon -97.2% | DU-145 prostate 3.43%
inactive: HOP-62 NSCLC 25.2%

CC1(O)CCC2CC3OC3(C)CCC3OC3(C)CCC1C2(C)C (stereo not drawn)
inactive: NCI-H23 lung 105% | NCI-H226 lung 108% | NCI-H322M lung 114% | HOP-62 NSCLC 98.8% | NCI-H460 lung 112% | NCI-H522 lung 98.1% | A549/ATCC NSCLC 90.7% | 786-0 renal 99.7% | COLO 205 colon 106%

O=C(Nc1ccc(CN2CCc3nc4cc(O)c(O)cc4cc32)cc1)c1ccc(Cl)c(Cl)c1
inactive: NCI-H23 lung 105% | NCI-H226 lung 78.7% | NCI-H322M lung 94% | HOP-62 NSCLC 107% | NCI-H460 lung 102% | NCI-H522 lung 101% | A549/ATCC NSCLC 111% | 786-0 renal 104% | COLO 205 colon 99.4% | DU-145 prostate 104%

O=C(/C=C/c1cc2ccccc2[nH]c1=O)c1ccc2c(c1)OCO2
inactive: NCI-H23 lung 98.5% | NCI-H226 lung 114% | NCI-H322M lung 92% | HOP-62 NSCLC 98% | NCI-H460 lung 94.4% | A549/ATCC NSCLC 93.4% | 786-0 renal 102% | COLO 205 colon 95.7% | DU-145 prostate 102%
active: NCI-H522 lung 3.16%

COc1ccc(-c2nn(-c3cccc(NC(=O)Nc4ccc(Cl)c(C(F)(F)F)c4)c3)cc2-c2ccncc2)cc1Cl
active: NCI-H23 lung 9.49% | NCI-H460 lung 1.08% | NCI-H522 lung -8.34% | A549/ATCC NSCLC 8.45% | COLO 205 colon -33.3%
inactive: NCI-H226 lung 22.4% | NCI-H322M lung 19.1% | HOP-62 NSCLC 25.2% | 786-0 renal 19% | DU-145 prostate 22.7%

COc1ccc2nc3cc(Cl)ccc3c(NCCNCC(C)O)c2c1 (stereo not drawn)
active: NCI-H460 lung 0.055% | NCI-H522 lung -56.5% | A549/ATCC NSCLC -3.68% | COLO 205 colon 8.35%
inactive: NCI-H23 lung 42.8% | NCI-H226 lung 67.9% | NCI-H322M lung 25.8% | HOP-62 NSCLC 19% | 786-0 renal 35.5% | DU-145 prostate 28.8%

COC(=O)[C@@H]1[C@H](O)[C@H](C)[C@H](O)[C@@](C)(O)/C=C\C=C(C)C(=O)Nc2c(C)c(OC(C)=O)c3c(c2O)C(=O)C(C)=C2OCOC(=C23)C(C)=C[C@@](C)(O)[C@H](O)[C@@H](C)[C@H]1OC(C)=O
inactive: NCI-H23 lung 101% | NCI-H226 lung 109% | NCI-H322M lung 125% | HOP-62 NSCLC 111% | NCI-H460 lung 127% | NCI-H522 lung 105% | A549/ATCC NSCLC 110% | 786-0 renal 95.2% | COLO 205 colon 112% | DU-145 prostate 85.5%

O=S(=O)(NCCNc1nccc(-c2c(-c3ccc(F)cc3)nc3sccn23)n1)c1ccc2ccccc2c1
inactive: NCI-H23 lung 90.8% | NCI-H226 lung 92.7% | NCI-H322M lung 73% | HOP-62 NSCLC 88.5% | NCI-H460 lung 55% | NCI-H522 lung 75.5% | A549/ATCC NSCLC 43.8% | 786-0 renal 89.4% | COLO 205 colon 57.4% | DU-145 prostate 78.8%

COc1ccc(-c2nc3sccn3c2-c2nc3c([nH]2)C(=O)c2ccccc2C3=O)cc1
inactive: NCI-H23 lung 95.7% | NCI-H226 lung 95.1% | NCI-H322M lung 108% | HOP-62 NSCLC 107% | NCI-H460 lung 91.3% | NCI-H522 lung 96.8% | A549/ATCC NSCLC 67.5% | 786-0 renal 89.4% | COLO 205 colon 102% | DU-145 prostate 104%

COc1ccc(OC)c(/C=C/c2nc(SC)n(-c3ccc(Cl)cc3)n2)c1
inactive: NCI-H23 lung 59.7% | NCI-H226 lung 70.9% | NCI-H322M lung 73.3% | HOP-62 NSCLC 90.3% | NCI-H460 lung 85.2% | NCI-H522 lung 81.6% | A549/ATCC NSCLC 64.8% | 786-0 renal 86.8% | COLO 205 colon 78.1% | DU-145 prostate 93.9%

CN1CCC2(CC1)NC(=O)c1c(c3ccc(Cl)c(Cl)c3n1C)C2C#N (stereo not drawn)
inactive: NCI-H23 lung 76.6% | NCI-H226 lung 53.8% | NCI-H322M lung 85.6% | HOP-62 NSCLC 58% | NCI-H460 lung 49% | NCI-H522 lung 76.3% | A549/ATCC NSCLC 63.7% | 786-0 renal 68.7% | COLO 205 colon 58% | DU-145 prostate 92.4%

CN(Cc1ccccc1)Cc1ccc([N+](=O)[O-])cc1I
inactive: NCI-H23 lung 107% | NCI-H226 lung 94.5% | NCI-H322M lung 92.9% | HOP-62 NSCLC 101% | NCI-H460 lung 97.3% | NCI-H522 lung 86.7% | A549/ATCC NSCLC 93.6% | 786-0 renal 97.8% | COLO 205 colon 104% | DU-145 prostate 95.6%

Cn1c([N+](=O)[O-])cnc1/C=C1\Oc2ccc(Cl)cc2C1=O
active: NCI-H23 lung -12.7% | NCI-H226 lung -27.2% | HOP-62 NSCLC -17.2% | NCI-H460 lung -44.3% | NCI-H522 lung -50.3% | A549/ATCC NSCLC -40.9% | 786-0 renal -23.2% | COLO 205 colon -41.6% | DU-145 prostate -17.1%
inactive: NCI-H322M lung 11.4%

CN1CCC(CNc2cc(C3(C(=O)Nc4cc(C(=O)Nc5ccc(Cl)c(C(F)(F)F)c5)ccc4F)CC3)ncn2)CC1
inactive: NCI-H23 lung 44% | NCI-H226 lung 72.5% | NCI-H322M lung 39.4% | NCI-H522 lung 46.6% | A549/ATCC NSCLC 13.4% | DU-145 prostate 40.5%
active: HOP-62 NSCLC -47.2% | NCI-H460 lung 3.98% | 786-0 renal -38.4% | COLO 205 colon -67.3%

Cc1ncc(-c2ccoc2)c(NC2CCCCCC2)n1
inactive: NCI-H23 lung 97.9% | NCI-H226 lung 103% | NCI-H322M lung 80.7% | HOP-62 NSCLC 102% | NCI-H460 lung 106% | NCI-H522 lung 82.8% | A549/ATCC NSCLC 101% | 786-0 renal 99.2% | COLO 205 colon 106% | DU-145 prostate 110%

CC(=O)N(C)c1ccc(Nc2ccc(Nc3ccc(N(C)C(C)=O)cc3)c3c2C(=O)c2ccccc2C3=O)cc1
inactive: NCI-H23 lung 87.3% | NCI-H226 lung 84.2% | NCI-H322M lung 75.4% | HOP-62 NSCLC 75.2% | NCI-H460 lung 64.9% | NCI-H522 lung 53.8% | A549/ATCC NSCLC 63.5% | 786-0 renal 78.7% | COLO 205 colon 70.6% | DU-145 prostate 91.2%

O=C1CC[C@@H]2CCCC[C@@H]2C1
inactive: NCI-H23 lung 99.9% | NCI-H226 lung 105% | NCI-H322M lung 110% | HOP-62 NSCLC 96.7% | NCI-H460 lung 112% | NCI-H522 lung 90.3% | A549/ATCC NSCLC 107% | 786-0 renal 103% | COLO 205 colon 108% | DU-145 prostate 123%

CCN(CC)CCOc1nc2ccccc2c2c1-c1ccc(OC)cc1C2=O
inactive: NCI-H226 lung 14%
active: NCI-H23 lung -29% | NCI-H322M lung -29.3% | HOP-62 NSCLC -4.04% | NCI-H460 lung -34.4% | NCI-H522 lung -56.4% | A549/ATCC NSCLC -28.5% | 786-0 renal 0.417% | COLO 205 colon -57.1% | DU-145 prostate -8.05%

Cc1ccc(C(=O)N2C/C(=C/c3ccc(F)cc3)C(=O)/C(=C/c3ccc(F)cc3)C2)cc1
inactive: NCI-H23 lung 97.6% | NCI-H226 lung 86.9% | NCI-H322M lung 90.6% | HOP-62 NSCLC 96.4% | NCI-H460 lung 101% | NCI-H522 lung 67.7% | A549/ATCC NSCLC 94.5% | 786-0 renal 91.6% | COLO 205 colon 111% | DU-145 prostate 101%

COc1ccc(-c2nc(-c3nc4ccc(OC)cc4[nH]3)cc3c2[nH]c2ccccc23)cc1
inactive: NCI-H23 lung 55% | NCI-H226 lung 65.3% | NCI-H322M lung 48.2% | HOP-62 NSCLC 53.9% | NCI-H522 lung 45.2% | A549/ATCC NSCLC 12.9% | 786-0 renal 37.4% | COLO 205 colon 31.3% | DU-145 prostate 19.9%
active: NCI-H460 lung 2.46%

Cc1cc(Cc2cc(C)c(O)c(C)c2)cc(C)c1O
inactive: NCI-H23 lung 74.1% | NCI-H226 lung 96.6% | NCI-H322M lung 68.2% | HOP-62 NSCLC 49.8% | NCI-H460 lung 29.1% | NCI-H522 lung 28.5% | A549/ATCC NSCLC 36.8% | 786-0 renal 56.2% | COLO 205 colon 104% | DU-145 prostate 78.3%

Source: PubChem BioAssay (NCI)
